Each structure is given as a SMILES string. Inconclusive results are not listed. Active and inactive are the calls of the source. Calls come from the whole dose curve; as a rule, active = well fitted curve in the direction sought with a large enough effect; inconclusive = small, poorly fitted or top-dose-only effect, or another doubt; inactive = no such curve, though single readings can be large; an effect the other way counts as inactive or inconclusive.

A short description of experiment [1]: SW1088 Cancer Cell Toxicity qHTS against the NCATS CANVASS Library (AID 1347350). Note: nearly all actives have a fitted effect of over 75% in size. Note: potency is the fitted concentration of half-maximal effect. A digest of the protocol: (§1)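 1000 cells/well seeded and rested 4 h at 37 °C before pin transfer of compounds in an 11-pnt series. Exposure 72 h at 37 °C/5% CO2; viability by CellTiter-Glo luminescence after 15 min at room temperature.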
(In qHTS, concentration-response curves come from the screen itself.)

The nature of experiment [2]: U-118MG Cancer Cell Toxicity qHTS against the NCATS CANVASS Library (AID 1347351). Note: potency is the fitted concentration of half-maximal effect. A digest of the protocol: as §1
Experiment [3] is described as follows: A2780 Cisplatin Sensitive Ovarian Cancer Cell Toxicity qHTS against the NCATS CANVASS Library (AID 1347353). Note: nearly all actives have a fitted effect of over 60% in size. Note: potency is the fitted concentration of half-maximal effect. A digest of the protocol: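 Quantitative HTS format: eleven compound concentrations applied to pre-seeded cells, 72 h incubation at 37 °C, then ATP detection by luminescence.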
Experiment [4] is described as follows: HPAF-II 24hr Apoptosis Induction qHTS against the NCATS CANVASS Library (AID 1347356). A digest of the protocol:
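Using an 11-point qHTS format, HPAF-II cells in DMEM/10% FBS received compounds for 24 h; doxorubicin titration as control. Caspase-3/7 activity quantified by DEVD-luciferase luminescence.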

Experiment [5] in a line: HEK293 18hr Apoptosis Induction qHTS against the NCATS CANVASS Library (AID 1347357). A digest of the protocol: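 Luminescent caspase-3/7 signal is measured in HEK293 cells exposed for 18 hours to an 11-point concentration series; doxorubicin serves as the plate control.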
Experiment [6] in a line: HPAF-II 12hr Apoptosis Induction qHTS against the NCATS CANVASS Library (AID 1347358). A digest of the protocol: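 Twelve-hour compound exposure of HPAF-II cells in DMEM with 10% FBS, then luminescent Caspase-Glo 3/7 detection after 15 min at room temperature; doxorubicin control.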
The nature of experiment [7]: HPAF-II 18hr Apoptosis Induction qHTS against the NCATS CANVASS Library (AID 1347360). A digest of the protocol:
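Apoptosis was scored as caspase-3/7 activity in HPAF-II pancreatic cancer cells treated 18 hours with an 11-point concentration series.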

Experiment [8] is described as follows: KB-8-5-11 Cancer Cell Toxicity qHTS against the NCATS CANVASS Library (AID 1347364). Note: nearly all actives have a fitted effect of over 75% in size. Note: potency is the fitted concentration of half-maximal effect. A digest of the protocol:
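Luminescent ATP signal (CellTiter-Glo, 10 min at room temperature) measured cell survival of KB-8-5-11 after 72 hr compound treatment. For confirmation, the cells were also grown with 1uM tariquidar.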

A short description of experiment [9]: qHTS for ATAD5 Agonist screened against the NCATS CANVASS Library (AID 1347367).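 Note: luciferase reporter driven by ATAD5 which rises upon DNA damage.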 A digest of the protocol:
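Step one plated reporter cells and let them acclimate 5hr. Step two pinned compounds with MMS as positive and 0.46% DMSO as negative control. After 16hr incubation, fluorescence viability then luminescence were read.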

Experiment [10] is described as follows: MCF7 Cancer Cell Toxicity qHTS against the NCATS CANVASS Library (AID 1347369). A digest of the protocol:
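Cytotoxicity is measured by ATP content: MCF7 cells at 500 per well receive an 11-point compound series and, after 72 hr at 37C, are lysed with CellTiterGlo for luminescence.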

Experiment [11] is described as follows: qHTS for ATAD5 Antagonist screened against the NCATS CANVASS Library (AID 1347370).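 Note: HEK293T cells carrying an ATAD5 luciferase reporter co-treated with 10 µM 5-fluorouridine; series mostly up to about 46 µM; nearly all actives have a fitted effect of over 65% in size.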 A digest of the protocol: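 HEK293T-ATAD5 luc reporter, 2000 cells/well; 5hr attach; cpd + 10 uM 5-FUrd; 16hr 37C, 5% CO2. Readouts: CellTiter-Fluor fluorescence (1hr), then Amplite luciferase luminescence (30min RT).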
Experiment [12] in a line: J3T Cancer Cell Toxicity qHTS against the NCATS CANVASS Library (AID 1347371). Note: potency is the fitted concentration of half-maximal effect. A digest of the protocol: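 ATP-based cytotoxicity in canine J3T cells: 72 hr exposure at 37C, 11-point titration, CellTiterGlo luminescent detection.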
The target of experiment [13] is Nuclear receptor subfamily 1 group I member 3 (Homo sapiens) (UniProt Q14994). Briefly: qHTS for Constitutive Androstane Receptor (CAR) Antagonist screened against the NCATS CANVASS Library (AID 1347372). Note: potency is the fitted concentration of half-maximal effect. A digest of the protocol: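 Antagonist mode: compound added alongside 50 nM CITCO to HepG2-hCAR-CYP2B6 reporter cells, 24hr at 37C. Viability by CellTiter-Fluor fluorescence, then CAR-driven luciferase by ONE-Glo luminescence.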

Experiment [14] is described as follows: Cytotoxicity qHTS for assessment of Hepg2 cells membrane integrity screened against the NCATS CANVASS Library (AID 1347387). A digest of the protocol:
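Membrane damage in HepG2 monolayers was estimated from released LDH, measured with CytoTox-ONE (ex 560/em 590 nm), after 5 hr treatment across 0.59 nM - 46 uM final.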

Experiment [15] can be described thus: qHTS for activators of dead-cell proteases activity screened against the NCATS CANVASS Library (AID 1347392).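 Note: luminescence from protease leaking out of membrane-damaged cells cleaving impermeant substrate; rising signal means more cytotoxicity.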 A digest of the protocol:
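Luminescent dead-cell protease readout (AAF-aminoluciferin, 15 min, room temperature) after 5 h compound treatment of HepG2 cells (2000/well, pre-attached 18 h). Eleven concentrations.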

A short description of experiment [16]: Vero-766 cells viability qHTS against the NCATS CANVASS Library: Counterscreen for Zika virus inhibition assay (AID 1347394). Note: nearly all actives have a fitted effect of over 60% in size. Note: potency is the fitted concentration of half-maximal effect. A digest of the protocol: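 This cytotoxicity counterscreen uses African green monkey Vero 766 cells in the absence of Zika virus. Compounds are incubated with cells for 72 h, and ATP-based luminescence reports viability.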
Experiment [17] is described as follows: Viability qHTS for inhibitors of the SERCaMP assay screened against the NCATS CANVASS Library (AID 1347400). Note: nearly all actives have a fitted effect of over 70% in size. Note: potency is the fitted concentration of half-maximal effect. A digest of the protocol:
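Measures loss of viability in SERCaMP reporter SH-SY5Y cells treated for 48 h with compounds; luminescent ATP detection by CellTiter-Glo.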

A short description of experiment [18]: Redox Reaction Profiling qHTS: Assay Interference Panel against the NCATS CANVASS Library (AID 1347401). A digest of the protocol:
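Redox-cycling liability assessed as DTT-driven conversion of resazurin (5 uM, with 200 uM DTT, HEPES pH 7.3) to fluorescent resorufin. Fluorescence at 525/598 nm measured initially and after 15 min dark incubation.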

Experiment [19] in a line: Secretion counterscreen for inhibitors of the SERCaMP assay screened against the NCATS CANVASS Library (AID 1347390).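 Note: light from luciferase secreted into medium read as a measure of general secretion.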 Note: potency is the fitted concentration of half-maximal effect. A digest of the protocol: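 Counterscreen identifying compounds that disrupt secretion, using SH-SY5Y cells with a constitutively secreted Gaussia luciferase reporter. A 20 h compound exposure (top 77 uM) precedes luminescent detection with coelenterazine.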
On the technique in general: The purpose of a counterscreen is to sort out artefacts and off-target activity.

In experiment [20] the target is Cytochrome P450 3A4 (Homo sapiens) (UniProt P08684). In words: qHTS Assay for Activators of Cytochrome P450 3A4 (AID 885). Note: nearly all actives have a fitted effect of over 65% in size. A digest of the protocol: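 Luminescent readout of luciferin formed from 25 uM Luciferin-PPXE (KM level) by 20 nM CYP3A4 in 200 mM KPO4, with 60 min NADPH-driven reaction at room temperature after 10 min compound exposure. Ketoconazole (57 uM) defined 100% inhibition.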
Chain of Cytochrome P450 3A4 (Homo sapiens) (P08684 whole entry, looked up): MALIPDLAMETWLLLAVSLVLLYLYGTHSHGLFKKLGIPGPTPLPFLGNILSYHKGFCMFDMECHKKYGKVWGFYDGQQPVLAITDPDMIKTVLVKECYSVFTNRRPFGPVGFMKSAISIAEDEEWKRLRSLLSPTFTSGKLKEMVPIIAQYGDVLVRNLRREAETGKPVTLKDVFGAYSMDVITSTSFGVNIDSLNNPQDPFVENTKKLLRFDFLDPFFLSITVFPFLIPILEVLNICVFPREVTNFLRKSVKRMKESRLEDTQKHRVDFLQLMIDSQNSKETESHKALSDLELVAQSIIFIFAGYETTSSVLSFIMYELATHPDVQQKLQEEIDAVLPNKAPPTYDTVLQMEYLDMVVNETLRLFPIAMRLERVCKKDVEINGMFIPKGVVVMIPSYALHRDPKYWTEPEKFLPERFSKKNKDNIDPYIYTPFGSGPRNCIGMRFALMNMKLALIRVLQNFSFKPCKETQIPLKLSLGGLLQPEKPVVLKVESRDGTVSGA

Chain of Nuclear receptor subfamily 1 group I member 3 (Homo sapiens) (Q14994 whole entry, looked up): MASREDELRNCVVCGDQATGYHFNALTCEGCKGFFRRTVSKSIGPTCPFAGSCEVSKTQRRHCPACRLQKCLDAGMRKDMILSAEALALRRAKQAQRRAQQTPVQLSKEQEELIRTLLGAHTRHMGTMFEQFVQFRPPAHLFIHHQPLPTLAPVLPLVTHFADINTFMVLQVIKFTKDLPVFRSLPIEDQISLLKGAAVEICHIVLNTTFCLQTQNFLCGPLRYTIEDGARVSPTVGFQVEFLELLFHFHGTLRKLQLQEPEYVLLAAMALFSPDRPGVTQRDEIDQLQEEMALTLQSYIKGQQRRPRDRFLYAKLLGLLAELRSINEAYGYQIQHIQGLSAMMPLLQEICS

Take `CCCC[C@@H]1CC[C@H]2CCCC(CCC)N12` (stereo not given in full): the Potency entry in experiment [1], in [2], in experiment [3], in experiment [5], in experiment [8] and in [9] was “inactive” in each case. Further, the Potency result in [10], in [11], in experiment [12], in [13], in experiment [15] and in experiment [16] was “inactive” in each case. The Potency entry in experiment [17] and in experiment [18] was “inactive” in each case. Further, the compound was called inactive in experiment [4], in [6], in [7] and in experiment [14].
On to `CCCCC[C@@H]1OC(=O)[C@@H](C)N(C)C(=O)[C@H](CCCCC)OC(=O)C(C)N(C)C(=O)[C@H](CCCCC)OC(=O)[C@@H](C)N(C)C(=O)[C@H](CCCCC)OC(=O)C(C)N(C)C1=O` (stereo not given in full), for which the Potency in experiment [1] was 6.68 µM (active); in experiment [2], 14.9 µM (active); in experiment [3] it was 7.43 µM (active); in experiment [13], 11.7 µM (active); in experiment [16], 20.9 µM (active); in experiment [17], 38.1 µM (active). The result in [4], in experiment [6], in [7] and in experiment [14] was inactive. Moreover, the Potency entry in experiment [5], in experiment [9], in [19] and in experiment [18] was “inactive” throughout.
For the compound `CNCCc1ccc(O)cc1`, the Potency entry in experiment [1], in [2], in experiment [3], in experiment [5], in experiment [8] and in experiment [9] was “inactive” in each case. Further, the Potency entry in [10], in experiment [11], in experiment [12], in experiment [13], in experiment [19] and in experiment [15] was “inactive” each time. Besides, the Potency result in [16], in experiment [17] and in [18] was “inactive” each time. Further, the result in experiment [4], in [6], in experiment [7] and in experiment [14] was inactive.
As for `CC=C1CN(C=O)[C@H]2C[C@@H]1[C@@H](C(=O)OC)[C@@]13CCOC21Nc1ccccc13` (stereo not given in full), the Potency result in experiment [1], in [2], in [3], in experiment [5], in [8] and in experiment [9] was “inactive” each time. Moreover, the Potency result in [10], in experiment [11], in [12], in experiment [13], in experiment [19] and in experiment [15] was “inactive” in each case. For the same compound, the Potency result in [17] and in [18] was “inactive” each time. In addition, the call in [4], in experiment [6], in experiment [7] and in experiment [14] was inactive.
With `CNCCc1c[nH]c2ccccc12`, the Potency entry in experiment [2], in experiment [3], in experiment [5], in experiment [8], in experiment [9] and in experiment [10] was “inactive” each time. In addition, the Potency entry in experiment [11], in experiment [12], in experiment [13], in experiment [19], in [15] and in experiment [16] was “inactive” throughout. Also, the Potency entry in experiment [17] and in [18] was “inactive” in each case. For the same compound, the compound was classed as inactive in [4], in experiment [6], in experiment [7] and in experiment [14].
Take `O=C(c1ccccc1O)c1[nH]c(Cl)c(Cl)c1-n1c(C(=O)c2ccccc2O)cc(Cl)c1Cl`: the Potency was 0.749 µM (active) in [1]; 6.68 µM (active) in [2]; 3.72 µM (active) in experiment [3]; 2.64 µM (active) in experiment [8]; 2.96 µM (active) in experiment [12]; 3.71 µM (active) in experiment [13]. The Potency in [19] was 19.3 µM (active); in [16] it was 1.32 µM (active); in [17] it was 19.1 µM (active). Besides, the call in experiment [4], in experiment [6], in [7] and in experiment [14] was inactive. Moreover, the Potency result in [5], in experiment [9], in experiment [15] and in experiment [18] was “inactive” in each case.
In the case of `O=C(Cc1ccc(Cl)c(Cl)c1)N1CCCC[C@H]1CN1CCCC1`, the Potency entry in experiment [20] is “inactive”.

Source of the values: PubChem BioAssay (NCATS).
